Screening results from PubChem BioAssay.
SSB-PriA inh – K. pneumoniae PriA-SSBct interaction inhibition. AlphaScreen SSBct-PriA binding, biotinylated peptide. inhibition, % at 33 µM. 0.6% of 430,000 active; in the data active means inhibition mostly above about 37%, no sharp cut-off; inactive means mostly below about 20%;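 further: plate controls were negative control peptide for no effect and reference peptide for full effect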
BJeLR lethal – kills HRASV12-expressing BJeLR cells | inhibition, % (concentration not given with the values) | AID 1554 | BJeLR (HRASV12) viability, CellTiter-Glo ATP luminescence, 48 h | 0.17% of 300,000 active; in the data active means inhibition above about 50%
SARS 3CLpro inh – SARS-CoV 3CLpro protease inhibition. inhibition, % at 6 µM. 0.14% of 290,000 active. recombinant SARS-CoV 3CLpro, quenched FRET peptide cleavage. P0C6X7; in the data active means inhibition above about 12%
The depositor's hits bear a star; nt = no result shown; ! = repeats disagree. The list is not random: actives were taken first. Their share in the collection is about 0.78%.

SMILES | SSB-PriA inh | BJeLR lethal | SARS 3CLpro inh
COc1ccc(OC)c2sc(N(CCN3CCOCC3)C(=O)c3snnc3C)nc12 | -8 | nt | nt
O=C(O)c1ccccc1C(=O)N1CCN(c2cccc(Cl)c2)CC1 | -7 | -5 | -2
CCOC(=O)c1c(-c2ccc(OC)cc2)csc1N | 40* | nt | nt
Cc1cc(NC(=O)C(=O)NCC(c2cccn2C)N2CCCC2)no1 (stereo unspecified) | 8 | nt | nt
Cn1c(=O)[nH]c(=O)c2c(C(=O)O)c3c(nc21)CCC3 | 0 | nt | nt
COc1cc(C(=O)Nc2nc(-c3ccccc3)ns2)cc(OC)c1OC | -23 | nt | nt
O=[N+]([O-])c1nn(-c2ccc3c(c2)OCCO3)n(O)c1=NC1CCCC1 | -12 | 6 | -3
CC1(C)CC(C(N)=O)C1 | -14 | nt | nt
CCN(CC)c1ccc(/C=N/NC(=O)c2cccc(S(=O)(=O)N3CCOCC3)c2)c(O)c1 | nt | 54* | -4
CCCCCCCSc1cc(OC)c(CCN(C)C)cc1OC | 49* | 11 | 5
CN(C)CCCN(C(=O)c1ccc(S(=O)(=O)N(C)C)cc1)c1nc2cc3c(cc2s1)OCO3 | 0 | 3 | -2
COc1ccc(C2CCN(C(=O)CSc3ccc(F)cc3)C2)cc1 (stereo unspecified) | 11 | nt | nt
Cc1ccc(NC(=O)Nc2cccnc2)cc1Cl | -3 | -3 | 21*
O=C(Nc1nc(-c2ccccn2)cs1)c1ccc([N+](=O)[O-])s1 | 46 | nt | nt
COc1ccccc1N1CCN(S(=O)(=O)c2ccc(Cl)c(C)c2)CC1 | -18 | nt | nt
Cc1noc(C2CC(=O)N(c3cccc4c3CCCC4)C2)n1 (stereo unspecified) | -12 | nt | nt
COc1ccccc1[C@H](CNC(=O)c1ccccc1Cl)OC | -14 | nt | nt
COC(=O)C1=C(CS(=O)(=O)c2cccs2)NC(=O)NC1c1cccc(Cl)c1 (stereo unspecified) | -23 | nt | nt
CCCCc1ccc(NC(=O)c2cc(OC)no2)cc1 | -27 | nt | nt
CCOC(=O)C1(Cc2ccccc2C)CCCN(C(=O)c2ccnn2C)C1 (stereo unspecified) | -10 | 4 | 4
COc1ccc(-c2cc3c(=O)n(CC(=O)N4CCCCC4)ncn3n2)cc1 | 6 | 0 | 5
Cn1nc(C(=O)N2CC(n3cc(-c4ccccc4)nn3)C2)ccc1=O | -8 | nt | nt
COc1cc(Cl)ccc1C(=O)NCCn1cnc2ccsc2c1=O | -19 | nt | nt
CCOc1ccc2[nH]c3c(N4CCN(c5ccccn5)CC4)ncnc3c2c1 | 39* | 8 | -5
CC(=O)Nc1cccc(-c2csc(Nc3ccccn3)n2)c1 | 17 | 9 | -4
SMILES | SSB-PriA inh | BJeLR lethal | SARS 3CLpro inh
O=C(Nc1ccc(-n2nncc2-c2ccco2)cc1)c1cc2ccccc2oc1=O | 46* | -6 | -2
C=CCn1c(Sc2ncc([N+](=O)[O-])s2)n[nH]c1=O | 4 | 6 | 2
COc1ccc(NC(=O)N(C)C)cc1 | -25 | nt | nt
Cc1ccc(C)c(CC(=O)Nc2nnc(-c3ccccc3)o2)c1 | 25 | nt | nt
CSc1nc(C)c(C(C)=O)c(-c2ccc(Cl)cc2)c1C#N | -22 | nt | nt
CC1CCN(c2oc(Cc3cccc4ccccc34)nc2C#N)CC1 | 56* | 9 | -5
O=C(Cc1ccc([N+](=O)[O-])cc1)N1CCCCCC1 | -17 | 5 | 5
CC(=NNC(=S)N(Cc1ccccn1)Cc1ccccn1)c1cnccn1 | 94* | nt | nt
C/C(=N/Nc1nc(-c2ccccc2)c2cc(Br)ccc2n1)c1ccc2ccccc2c1O | -1 | nt | nt
CCOC(=O)c1c(N=Cc2cccc(C)c2O)sc2c1CCN(C)C2 | 32 | nt | nt
Cc1ccc(Cn2c(SCC(=O)Nc3ncn[nH]3)nc3ccccc3c2=O)cc1 | 90* | nt | nt
CCCCCN=C(N)N/N=C/c1c[nH]c2ccc(OC)cc12 | nt | 70* | nt
N#Cc1ccccc1NC(=O)C(=O)NCCN1CCOCC1 | -26 | nt | nt
O=C(Nc1nc(-c2ccccn2)cs1)c1ccc(NC(=O)c2cccs2)cc1 | 97* | nt | nt
CCOc1nn(CC)cc1-c1nnc(SCc2c(F)cccc2Cl)n1C | -2 | nt | nt
Oc1ccc(CSc2ncccn2)c2cccnc12 | 76* | nt | nt
Cc1ccccc1Nc1nc(N)nc(CCl)n1 | 5 | 67* | 2
COC(=O)c1cc(C(=O)NCC2CCCCC2)cc([N+](=O)[O-])c1 | 1 | -3 | -7
CN(Cc1ccccc1)c1oc(COc2ccc(F)cc2)nc1C#N | 64* | nt | nt
O=C(NCc1ccc(F)cc1)c1cnn2ccccc12 | 104* | -13 | -1
COc1ccc(CCNc2nc(-c3ccccn3)cs2)cc1OC | 39* | -12 | 0
O=C(NCC(O)Cn1ccccc1=O)c1cnn(-c2ccccc2)n1 (stereo unspecified) | 2 | nt | nt
Cc1nc2sc(C)c(C)n2c(=O)c1NC(=O)c1ccc(-c2ccccc2)cc1 | 6 | nt | nt
O=C(CCc1ccccc1)NCCn1ncc2c(N3CCN(Cc4ccccc4)CC3)ncnc21 | 2 | nt | nt
CCOc1ccccc1NC(=O)CSc1ccc(-c2ccccn2)nn1 | 116* | nt | nt
SMILES | SSB-PriA inh | BJeLR lethal | SARS 3CLpro inh
COc1ccc(OC)c(Nc2nc(CC(N)=O)cs2)c1 | -10 | nt | nt
C/C(=N\Nc1ncc(Cl)cc1Cl)c1ccc(C#N)cc1 | nt | 9 | 2
Cn1c(=O)c2c(NC(=O)c3cc(=O)c4ccccc4o3)ccnc2n(C)c1=O | -7 | nt | nt
CCOc1ccccc1NC(=O)NCC(OC)c1ccccc1OC (stereo unspecified) | -13 | nt | nt
O=C(c1cc2ccccc2o1)N1CCN=C1SCc1c(F)cccc1Cl | -1 | nt | nt
COc1ccccc1NC(=O)CSc1ccc(-c2ccccn2)nn1 | 89*! | -10 | 1
CCCn1c(=NC(=O)/C=C/c2ccccc2)sc2cccc(F)c21 | -20 | nt | nt
Cn1cccc1/C=N\NC(=O)C1COc2ccc(C(C)(C)C)cc2O1 (stereo unspecified) | nt | -8 | 10
CSc1ccc(CC(=O)Nc2ccc3c(c2)C(=O)NC3=O)cc1 | 0 | nt | nt
O=C(NCC1CCN(S(=O)(=O)c2cccnc2)CC1)C(=O)Nc1cc2c3c(c1)CC(=O)N3CCC2 | -7 | nt | nt
Cn1nccc1C(=O)Nc1nc(-c2ccccn2)cs1 | 97* | nt | nt
CC(=O)N1CCN(C(=O)Cc2cn(Cc3ccc(Cl)cc3)c3ccccc23)CC1 | -14 | nt | nt
CCN(CC)C(=O)c1sc(NC(=O)c2ccncc2)c(C(=O)OC)c1C | 65* | -4 | -3
CS(=O)(=O)Cc1ccc(C(=O)Nc2nc(-c3ccccn3)cs2)cc1 | 17 | nt | nt
Cc1ccc(-c2nc(C#N)c(N3CCC(C)CC3)o2)cc1 | 33 | -1 | 2
Cc1ccc(S(=O)(=O)N2CCCC(C(=O)Nc3nnc(Cc4cccs4)o3)C2)cc1 (stereo unspecified) | 12 | nt | nt
Nn1c(-c2ccccn2)n[nH]c1=S | 83* | nt | nt
CCn1nccc1C(=O)Nc1ccc(N=Nc2ccccc2)cc1 | 46* | nt | nt
Cc1ccccc1-n1ncc2c([N+](=O)[O-])cc([N+](=O)[O-])cc21 | 64* | -7 | -6
O=[N+]([O-])c1cc(O)c2ncccc2c1 | 84* | 20 | 1
Cc1cc(N)nc(Nc2ccc(Nc3ccccc3)cc2)n1 | 41* | nt | nt
Cc1ccc(S(=O)(=O)Nc2c(NC3CCCCC3)c3ccccc3oc2=O)cc1 | -18 | 5 | -5
COc1ccc(N=Nc2cc(C)c(O)c(CN3CCCCC3)c2)cc1 | 54* | -9 | -4
CCn1cc(C(=O)NC(=S)Nc2ccccc2Br)cn1 | -16 | 2 | 1
N#Cc1nccnc1O[C@H]1CCCN(C(=O)Cc2c[nH]c3ccccc23)C1 | -14 | nt | nt
